Assay results as given in the supplement of paper PMC6555819.

Experiments:
Assay in all cases: PBM binding z-score (relative to random genomic background probes); higher = stronger binding; sequences stand for … in GC…GCGATTGACAGCGTAGAATGAAGG
[1] = system: FXR:RXRa (NR concentration 270 nM, RXRa partner concentration 90 nM)
Method in brief: (§1)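 Binding buffer was PBS pH 7.4 with 2% milk, 0.02% Triton X-100, 1 mM DTT, 0.2 mg/mL BSA and 0.4 mg/ml salmon testes DNA. In it, ligand-free nuclear receptor dimers were incubated 1 h on custom Agilent 4×180K protein-binding microarrays carrying double-stranded probes. Antibodies against each partner (one per run) detected binding, and z-scores were calculated against random background probes after regression normalization of scanned fluorescence.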

[2] = system: LXRa:RXRa (NR concentration 270 nM, RXRa partner concentration 90 nM)
Method in brief: as §1

[3] = system: LXRa homodimer (NR concentration 270 nM)
Method in brief: as §1

[4] = system: LXRb:RXRa (NR concentration 270 nM, RXRa partner concentration 90 nM)
Method in brief: as §1

[5] = system: LXRb homodimer (NR concentration 270 nM)
Method in brief: as §1

[6] = system: PPARa:RXRa (NR concentration 270 nM, RXRa partner concentration 90 nM)
Method in brief: as §1

[7] = system: PPARg:RXRa (NR concentration 180 nM, RXRa partner concentration 90 nM)
Method in brief: as §1

[8] = system: PPARg:RXRa 270nM:90nM, anti-RXR (NR concentration 270 nM, RXRa partner concentration 90 nM)
Method in brief: as §1

[9] = system: PPARg:RXRa 30nM:10nM, anti-RXR (NR concentration 30 nM, RXRa partner concentration 10 nM)
Method in brief: as §1

[10] = system: PPARg:RXRa 90nM:30nM, anti-RXR (NR concentration 90 nM, RXRa partner concentration 30 nM)
Method in brief: as §1

[11] = system: PPARg:RXRa DBDmut IVT, anti-RXR (DBD mutation: RXRa K156A/R161A, NR concentration 270 nM, RXRa partner concentration 90 nM)
Method in brief: as §1

[12] = system: PPARg:RXRa IVT, anti-PPARg (NR concentration 270 nM, RXRa partner concentration 90 nM)
Method in brief: as §1

[13] = system: PPARg DBDmut:RXRa IVT, anti-PPARg (DBD mutation: PPARg1 K132A/R137A, NR concentration 270 nM, RXRa partner concentration 90 nM)
Method in brief: as §1

[14] = system: PPARg DBDmut IVT, anti-PPARg (DBD mutation: PPARg1 K132A/R137A, NR concentration 270 nM)
Method in brief: as §1

[15] = system: PPARg homodimer (NR concentration 180 nM)
Method in brief: as §1

[16] = system: PXR:RXRa (NR concentration 270 nM, RXRa partner concentration 90 nM)
Method in brief: as §1

[17] = system: PXR homodimer (NR concentration 270 nM)
Method in brief: as §1

[18] = system: RARa:RXR (NR concentration 270 nM, RXRa partner concentration 90 nM)
Method in brief: as §1

[19] = system: RARa homodimer (NR concentration 270 nM)
Method in brief: as §1

[20] = system: RARb:RXRa (NR concentration 270 nM, RXRa partner concentration 90 nM)
Method in brief: as §1

Sequence	PBM binding z-score [1]	PBM binding z-score [2]	PBM binding z-score [3]	PBM binding z-score [4]	PBM binding z-score [5]	PBM binding z-score [6]	PBM binding z-score [7]	PBM binding z-score [8]	PBM binding z-score [9]	PBM binding z-score [10]	PBM binding z-score [11]	PBM binding z-score [12]	PBM binding z-score [13]	PBM binding z-score [14]	PBM binding z-score [15]	PBM binding z-score [16]	PBM binding z-score [17]	PBM binding z-score [18]	PBM binding z-score [19]	PBM binding z-score [20]
ATATGTAGTTTAGCTGGGGTCATTCAGACTAGGC	4.14	4.3	2.38	4.58	1.66	4.45	1.66	2.42	0.899	1.87	1.04	1.41	1.71	2.11	1.95	5.98	3.93	5.81	1.36	2.74
CCGAGTAGGTTATGGGGTATTCAGGCAACGGTGA	0.497	0.701	0.47	1.09	0.945	1.81	2.56	3.45	0.984	2.68	3.61	3.4	-0.421	-0.159	1.48	0.386	0.458	0.453	1.06	0.8
TGAATGAGGATAAAGATCAGGGAACGTGGCGTCG	0.0362	-0.419	-0.157	-0.514	-0.0964	1.03	1.87	3.78	2.17	3.5	-0.598	0.0508	-0.331	-0.373	-0.144	-0.614	-0.0385	-0.537	-0.101	-0.238
TCTAGCAGGCCAGAGGGTGACTCAAGAGGTACGG	-0.401	0.0114	-0.795	-0.373	-1.42	0.54	1.05	2.1	1.99	2.19	0.764	0.183	-1.35	-1.1	-0.406	-0.274	-0.839	-0.247	-1.15	0.306
ATATGAAGGTTAAGGGTCATTCAGGTTGGTTCGC	5.91	5.46	3.32	4.85	1.14	5.8	8.33	7.73	5.9	8	2.29	4.44	1.32	1.46	3.39	5.84	2.27	6.97	1.13	4.19
CGAACTAGGTCACAGAGGTCAAAGTCCGTGCGTA	7.51	6.91	7.06	6.5	1.96	6.56	10.2	8.5	7.02	8.62	8.62	8.94	8.99	6.82	9.8	6.92	13.2	7.77	5.26	5.23
CCTAACAGGCCAGGGTCACTCAAGCATTTCGCTT	2.05	1.86	-0.195	2.38	-0.349	3.2	0.798	1.41	-0.181	0.356	0.296	0.882	-0.338	-0.618	1.4	2.58	-0.222	3.26	0.384	2.85
TCATATAGGTAGAAGGTGAAAGTCGGTGTGGTAA	1.26	1.21	0.0834	1.16	-0.0966	3.46	5.61	6.84	5.99	7.35	3.5	2.69	1.46	0.808	1.59	0.746	0.482	1.17	1.42	1.08
CCGACTAGGGCAAAGGTTACCATACTCAGTACGA	2.31	2.04	0.518	2.49	-0.304	6.31	11.2	8.96	9.02	9.62	5.49	6.42	0.866	0.896	2.04	2.23	-0.079	3.59	0.449	2.85
GATACAGGGTCAAGGCCAGGGTACGCGTATTGAT	6.68	4.26	-0.139	3.62	-0.397	5.82	5.63	5.3	2.2	4.46	1.85	4.19	0.695	0.43	3.1	4.32	0.122	5.19	0.648	4.5
CGTCCAAGATCAAGGTCAGTGAAAGAGACTCGAA	1.53	1.53	0.459	1.7	-0.296	2.7	0.906	1.19	0.0233	0.76	1.25	1.67	-0.223	-0.447	1.25	1.82	0.628	2.07	0.651	3.28
CCGACTGGGGCGTAAGGTTACCATAAGCCAGCCC	0.247	1.35	-0.338	0.704	-1.25	1.35	1.19	2.42	0.143	1.7	0.446	0.275	-1.37	-0.827	0.0631	0.213	-0.391	0.883	-0.676	1
AGAACGAGGGCACGCTGAGTTGATAGTAGAGTAG	0.725	0.439	-0.765	0.35	-0.699	2.1	1.94	1.62	0.448	0.971	4.08	3.89	0.542	0.293	0.125	1.26	0.49	0.759	-0.324	2.57
CCTTACGGGTCACTGAGAGGTTATAGCATTTGGA	5.67	4.71	0.946	3.9	-0.26	5.58	4.88	4.87	1.69	3.68	3.25	3.46	0.696	-0.194	3.62	5.18	0.124	5.88	1.03	4.1
